From PubChem BioAssay (NCATS)
Inconclusive results are not listed. The source made the active and inactive calls. Unless noted, calls follow the shape of the dose curve; as a rule, active = well fitted curve in the direction sought with a large enough effect; inconclusive = small, poorly fitted or top-dose-only effect, or another doubt; inactive = no such curve, though single readings can be large; an effect the other way counts as inactive or inconclusive.

What was measured:
[1] = AP1 Signaling Pathway (AID 357; active = well fitted curve in either direction with a large enough effect, not every such curve was filed as active;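 also: ME-180 reporter cells stimulated with EGF at its EC50 level; % is scaled to controls: 0 for no effect and ±100 for the full control effect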); conditions: ME-180 AP-1-bla reporter, EGF-induced, beta-lactamase ratio, 5 h; at 7.69 µM (top of the series) unless noted
In short: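 A ratiometric CCF4 readout (405 nm excitation; 460 and 530 nm emission) quantified AP-1-driven beta-lactamase in ME-180 cells after 5 h with compound and EC50 EGF; AC50 values were derived for activators and inhibitors.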

[2] = biological target: Cytochrome P450 1A2 (Homo sapiens) (UniProt P05177); assay: p450-cyp1a2 (AID 410; calls by dose curve; also: potency is read from the fitted curve at half-maximal effect)
In short: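 20nM CYP1A2, 100uM Luciferin-ME (=Km), 100mM KPO4; cpd 10 min RT; +NADPH regen, 60 min RT; stop/detect 20 min; luminescence. Normalized to furafylline 57 uM = full inhibition.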

[3] = NFAT Signaling Pathway (AID 444; active = well fitted curve in either direction with a large enough effect, not every such curve was filed as active;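 also: carbachol stimulus at about its EC50 of 1 µM final; % is scaled to controls: 0 for no effect and ±100 for the full control effect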); conditions: Jurkat NFAT-bla M1, carbachol, beta-lactamase ratio, 5 h; at 7.69 µM (top of the series) unless noted
In short: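 Read-out: CCF4 FRET ratio (460 nm/530 nm) after 1 h RT dye loading, used for %activity and AC50 from titration series. Cells: Jurkat NFAT-β-lactamase/M1 line, treated with compound plus 1 uM carbachol for 5 h, 37 °C.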

[4] = Stat Signaling Pathway (AID 446; active = well fitted curve in either direction with a large enough effect, not every such curve was filed as active;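 also: ME-180 cervical cancer cells given 40 pM IL-6 alongside compound; SIE-controlled beta-lactamase reporter measured as 460/530 nm FRET emission ratio; % is scaled to controls: 0 for no effect and ±100 for the full control effect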); conditions: ME-180 SIE beta-lactamase reporter, IL-6 stimulated, 5 h; at 7.69 µM (top of the series) unless noted
In short: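 Compound effects on IL-6-induced STAT reporter activity were measured in ME-180 cells. After overnight culture, cells were co-treated with 40 pM IL-6 for 5 hrs before beta-lactamase substrate loading at room temperature.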

[5] = biological target: Glucocorticoid receptor (Homo sapiens) (UniProt P04150); assay: GR-GFP Redistribution (AID 450;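 active = compounds whose dose series gives a full or clear partial fitted curve of increased nuclear translocation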; also: potency is read from the fitted curve at half-maximal effect); conditions: U2OS GR-GFP nuclear translocation, laser cytometry, 2 h
[6] = biological target: Glucocorticoid receptor (Homo sapiens) (UniProt P04150); assay: GR-EFC Redistribution (AID 451; calls by dose curve; also: potency is read from the fitted curve at half-maximal effect); conditions: CHO-K1 GR-EFC translocation, beta-gal luminescence, 2 h
In short: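 Translocation of GR-ED fusion to nuclear EA restores b-gal, read by luminescence after 1 h room-temperature detection. Engineered CHO-K1 biosensor cells, 1,000/well, exposed 2 h at 37 C to titrations up to 46 uM final.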

[7] = biological target: Mitogen-activated protein kinase 10 (Mus musculus) (UniProt Q61831); assay: JNK3 AlphaScreen Assay (AID 530; active = well fitted curve in either direction with a large enough effect, not every such curve was filed as active;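 also: kinase came from lysate of stimulated human HepG2 cells; signal reports phosphorylation of biotinylated GST-cJun 1-79 at Ser73 with 10 µM ATP; % is scaled to controls: 0 for no effect and ±100 for the full control effect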)
In short: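 Kinase buffer: 20 mM Tris-HCl pH 7.6, 10 mM MgCl2, 1 mM DTT, 0.1 mM Na3VO4, 0.01% Tween-20; ATP 10 uM. Substrate biotin-GST-cJun(1-79), enzyme from activated HepG2 lysates. Detection by Ser73 phospho-antibody AlphaScreen.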

[8] = biological target: 3',5'-cyclic-AMP phosphodiesterase 4B (Homo sapiens) (UniProt Q07343); assay: qHTS Assay for Inhibitors of PDE-IV (AID 607; active = well fitted activation curve with a large enough effect in the main read-out, with a control signal flat, not every such curve was filed as active; also: % of control where 0% means no effect)
In short: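 ACTOne HEK293 cells carry a modified cAMP-gated CNG channel and express endogenous PDE4; plated 1000 cells/well, compounds up to 22.9 uM final. Membrane-potential dye fluorescence (ex 535/em 590) was read; parental cells received 10 uM forskolin + 100 uM RO 20-1724.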

[9] = biological target: Cytochrome P450 3A4 (Homo sapiens) (UniProt P08684); assay: qHTS Assay for Activators of Cytochrome P450 3A4 (AID 885); also: nearly all actives have a fitted effect of over 65% in size
In short: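 CYP3A4 activity: Luciferin-PPXE O-dealkylation, 25uM substrate, 200mM KPO4, RT throughout. Read-out is luciferase luminescence; higher values reflect activation.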

[10] = biological target: Cytochrome P450 2C19 (Homo sapiens) (UniProt P33261); assay: qHTS Assay for Inhibitors and Substrates of Cytochrome P450 2C19 (AID 899); also: potency is read from the fitted curve at half-maximal effect; nearly all actives have a fitted effect of over 60% in size
In short: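 5nM enzyme + 10uM Luciferin-H EGE (=KM), 50mM KPO4; cpd pin-transferred, 10 min 37C; NADPH regen, 60 min 37C; stopped w/ luciferin detection reagent, 20 min; luminescence. Normalized to 57uM ketoconazole (AC100).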

[11] = biological target: Dual specificity protein kinase CLK4 (Homo sapiens) (UniProt Q9HAZ1); assay: qHTS Assay for Inhibitors of CDC-like Kinase 4 (Kinase-Glo Assay) (AID 1770); also: nearly all actives have a fitted effect of over 65% in size; also: potency is read from the fitted curve at half-maximal effect
In short: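 Clk4 25 nM, RS peptide 100 uM, ATP 1 uM, pH 7.5 Tris, 10 mM MgCl2, 2.5 mM DTT; 4.5 h RT; ATP depletion read by Kinase-Glo luminescence.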

[12] = biological target: Dual specificity protein kinase CLK4 (Homo sapiens) (UniProt Q9HAZ1); assay: qHTS Assay for Inhibitors of CDC-like Kinase 4 (ADP-Glo Assay) (AID 1771); also: nearly all actives have a fitted effect of over 70% in size; also: potency is read from the fitted curve at half-maximal effect
In short: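 25 nM Clk4, 100 uM RS peptide, 1 uM ATP (final); 2 mM MgCl2, 0.5 mM EGTA, 2.5 mM DTT, 0.01% Triton X-100; 1 hr RT. ADP-Glo readout: ATP depletion 45 min, conversion/luciferase 30 min, luminescence.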

[13] = Primary qHTS for small molecule stabilizers of the endoplasmic reticulum resident proteome: Secreted ER Calcium Modulated Protein (SERCaMP) assay (AID 1508630); also: % is scaled to controls: 0 for no effect and ±100 for the full control effect
In short: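 The SH-SY5Y reporter protocol was run at 3 concentrations up to 38.3 uM (primary) or 11 concentrations (follow-up): 16 h compound, 100 nM thapsigargin for 4 h, then extracellular luciferase luminescence.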

[14] = biological target: Lysosomal acid glucosylceramidase (Homo sapiens) (UniProt P04062); assay: Glucocerebrosidase-p2 (AID 348; in the data active = potency below about 10 µM; also: potency is read from the fitted curve at half-maximal effect); conditions: purified GBA, blue fluorogenic substrate, 40 min
In short: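 Normal human glucocerebrosidase (0.2 nM) with blue fluorogenic substrate (80 uM final) in citrate/phosphate pH 5.9 with 10mM sodium taurocholate, 0.01% tween-20; 40 min RT, NaOH/glycine stop; fluorescence Ex 365/Em 440; AC50 from a titration from 0.6 nM upwards.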

[15] = biological target: Dual specificity protein kinase CLK4 (Homo sapiens) (UniProt Q9HAZ1); assay: qHTS Assay for Inhibitors of CDC-like Kinase 4 (ADP-FP Assay) (AID 1795); also: nearly all actives have a fitted effect of over 60% in size; also: potency is read from the fitted curve at half-maximal effect
In short: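 Kinase activity was followed as ADP output, converted from fluorescence polarization with a calibration curve. Reactions ran one hour at low ATP (1 uM) with RS peptide substrate.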

[16] = biological target: Ubiquitin carboxyl-terminal hydrolase 1 (Homo sapiens) (UniProt O94782); assay: Inhibitors of USP1/UAF1: Pilot qHTS (AID 504865); also: nearly all actives have a fitted effect of over 35% in size; also: potency is read from the fitted curve at half-maximal effect
In short: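 Enzyme-free wells gave the negative control, while test wells held 1nM USP1/UAF1 preincubated with compound for 15 min at room temperature. Ub-Rho at 150nM final started the reaction, and fluorescence at 480/540 nm was recorded kinetically.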

[17] = biological target: Cytochrome P450 3A4 (Homo sapiens) (UniProt P08684); assay: qHTS Assay for Inhibitors and Substrates of Cytochrome P450 3A4 (AID 884); also: potency is read from the fitted curve at half-maximal effect; nearly all actives have a fitted effect of over 50% in size
In short: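 Luminescent readout of luciferin produced by CYP3A4 (20 nM) dealkylation of Luciferin-PPXE, 25 uM (its KM). NADPH-driven reaction ran 60 min at RT after 10 min compound preincubation; data scaled to 57 uM ketoconazole as 100% inhibition.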

[18] = biological target: Cytochrome P450 2D6 (Homo sapiens) (UniProt P10635); assay: qHTS Assay for Inhibitors and Substrates of Cytochrome P450 2D6 (AID 891); also: potency is read from the fitted curve at half-maximal effect; nearly all actives have a fitted effect of over 60% in size
In short: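 Luminescent read-out of luciferin formed by 5 nM human CYP2D6 demethylating 30 uM Luciferin-ME EGE (Km level) over 60 min at room temperature after NADPH regeneration addition. Data normalized to full inhibition by 1.43 uM quinidine.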

[19] = qHTS Assay for Identification of Small Molecule Agonists for Hypoxia Response Element Signaling Pathway (AID 914; active = well fitted activation curve with a large enough effect in the signal ratio, with a control signal flat, not every such curve was filed as active; the % refers to the signal ratio; also: % of control where 0% means no effect); conditions: ME-180 (cervical carcinoma) HRE-bla reporter, beta-lactamase ratio, CoCl2, 17 h; activation: stronger effect = higher value
In short: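 HRE-bla ME-180 cells with beta-lactamase reporter under hypoxia response element, compounds with EC50 CoCl2 for 17 hours at 37 C. CCF4 substrate, 460nm/530nm emission ratio gave %Activity; AC50 from titration series.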

Chain of Glucocorticoid receptor (Homo sapiens) (P04150 whole entry, looked up, the tested form may be a part): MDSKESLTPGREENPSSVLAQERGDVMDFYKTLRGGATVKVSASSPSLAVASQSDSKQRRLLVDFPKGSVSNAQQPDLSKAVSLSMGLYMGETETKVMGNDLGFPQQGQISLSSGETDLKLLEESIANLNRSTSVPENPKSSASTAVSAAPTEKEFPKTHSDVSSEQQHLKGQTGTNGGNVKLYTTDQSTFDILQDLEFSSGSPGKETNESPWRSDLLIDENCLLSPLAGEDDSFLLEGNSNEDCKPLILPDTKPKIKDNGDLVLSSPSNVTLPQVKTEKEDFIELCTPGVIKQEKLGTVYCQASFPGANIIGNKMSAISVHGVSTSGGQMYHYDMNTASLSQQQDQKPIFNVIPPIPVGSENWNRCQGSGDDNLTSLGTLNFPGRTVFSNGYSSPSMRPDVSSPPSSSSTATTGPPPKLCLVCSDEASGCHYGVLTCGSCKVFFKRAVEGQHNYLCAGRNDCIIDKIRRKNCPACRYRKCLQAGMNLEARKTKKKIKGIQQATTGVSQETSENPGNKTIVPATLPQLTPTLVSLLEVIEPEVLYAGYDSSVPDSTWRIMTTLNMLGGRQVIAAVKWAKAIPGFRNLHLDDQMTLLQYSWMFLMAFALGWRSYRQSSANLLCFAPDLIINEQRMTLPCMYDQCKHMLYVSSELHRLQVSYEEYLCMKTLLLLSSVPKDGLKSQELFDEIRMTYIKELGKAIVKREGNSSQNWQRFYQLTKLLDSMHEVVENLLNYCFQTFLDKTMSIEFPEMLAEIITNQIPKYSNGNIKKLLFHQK
Chain of 3',5'-cyclic-AMP phosphodiesterase 4B (Homo sapiens) (Q07343 whole entry, looked up): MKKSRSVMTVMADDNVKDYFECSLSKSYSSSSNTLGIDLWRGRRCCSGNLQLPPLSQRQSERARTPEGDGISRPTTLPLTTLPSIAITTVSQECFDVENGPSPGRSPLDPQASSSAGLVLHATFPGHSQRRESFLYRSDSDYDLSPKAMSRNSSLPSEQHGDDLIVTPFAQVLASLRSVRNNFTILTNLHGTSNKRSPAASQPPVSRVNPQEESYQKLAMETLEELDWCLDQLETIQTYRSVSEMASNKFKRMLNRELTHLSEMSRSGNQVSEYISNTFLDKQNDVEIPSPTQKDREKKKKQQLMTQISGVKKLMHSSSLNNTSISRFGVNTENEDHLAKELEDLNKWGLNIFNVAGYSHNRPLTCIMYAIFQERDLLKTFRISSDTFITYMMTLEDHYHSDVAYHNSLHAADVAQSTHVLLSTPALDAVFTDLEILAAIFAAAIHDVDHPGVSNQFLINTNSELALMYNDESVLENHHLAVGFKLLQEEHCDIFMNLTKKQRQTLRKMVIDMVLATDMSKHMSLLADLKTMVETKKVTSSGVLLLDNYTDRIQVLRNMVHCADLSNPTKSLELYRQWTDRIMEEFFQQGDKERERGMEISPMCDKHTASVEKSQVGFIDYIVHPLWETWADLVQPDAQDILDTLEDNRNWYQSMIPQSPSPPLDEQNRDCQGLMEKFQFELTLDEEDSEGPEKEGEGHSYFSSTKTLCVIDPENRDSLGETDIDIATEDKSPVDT
Chain of Ubiquitin carboxyl-terminal hydrolase 1 (Homo sapiens) (O94782 whole entry, looked up): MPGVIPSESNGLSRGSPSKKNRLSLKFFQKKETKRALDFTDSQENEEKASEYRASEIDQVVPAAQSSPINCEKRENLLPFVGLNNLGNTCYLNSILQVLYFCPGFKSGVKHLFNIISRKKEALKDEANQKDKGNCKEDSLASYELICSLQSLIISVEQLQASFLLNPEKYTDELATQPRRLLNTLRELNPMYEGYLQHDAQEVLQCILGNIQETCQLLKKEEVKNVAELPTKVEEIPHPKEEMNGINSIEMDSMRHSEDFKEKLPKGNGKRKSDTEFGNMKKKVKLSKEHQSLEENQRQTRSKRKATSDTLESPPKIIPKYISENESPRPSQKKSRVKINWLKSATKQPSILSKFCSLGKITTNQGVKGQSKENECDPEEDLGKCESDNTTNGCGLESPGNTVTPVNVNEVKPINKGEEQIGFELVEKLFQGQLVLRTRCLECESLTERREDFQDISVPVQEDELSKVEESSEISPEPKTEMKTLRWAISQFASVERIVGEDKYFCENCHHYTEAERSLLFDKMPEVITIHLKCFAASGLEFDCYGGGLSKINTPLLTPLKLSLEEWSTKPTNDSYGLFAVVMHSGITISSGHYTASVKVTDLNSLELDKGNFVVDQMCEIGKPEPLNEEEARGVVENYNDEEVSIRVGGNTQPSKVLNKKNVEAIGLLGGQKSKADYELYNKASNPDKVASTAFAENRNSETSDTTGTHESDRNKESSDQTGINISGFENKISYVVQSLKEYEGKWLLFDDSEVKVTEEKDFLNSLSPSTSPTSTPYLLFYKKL
Chain of Cytochrome P450 1A2 (Homo sapiens) (P05177 whole entry, looked up): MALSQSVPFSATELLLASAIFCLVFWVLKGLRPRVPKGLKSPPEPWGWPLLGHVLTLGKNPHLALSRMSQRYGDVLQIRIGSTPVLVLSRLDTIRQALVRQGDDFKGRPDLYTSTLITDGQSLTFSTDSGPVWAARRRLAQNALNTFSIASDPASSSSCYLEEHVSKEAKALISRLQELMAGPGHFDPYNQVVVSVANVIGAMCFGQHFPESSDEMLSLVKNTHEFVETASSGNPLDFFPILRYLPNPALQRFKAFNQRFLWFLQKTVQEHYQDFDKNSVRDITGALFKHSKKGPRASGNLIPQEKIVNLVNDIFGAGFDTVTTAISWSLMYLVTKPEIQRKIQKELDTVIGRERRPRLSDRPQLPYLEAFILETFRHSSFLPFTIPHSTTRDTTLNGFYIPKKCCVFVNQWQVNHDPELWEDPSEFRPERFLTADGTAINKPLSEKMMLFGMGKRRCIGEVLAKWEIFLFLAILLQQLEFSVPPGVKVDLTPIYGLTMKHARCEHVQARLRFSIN
Chain of Dual specificity protein kinase CLK4 (Homo sapiens) (Q9HAZ1 whole entry, looked up): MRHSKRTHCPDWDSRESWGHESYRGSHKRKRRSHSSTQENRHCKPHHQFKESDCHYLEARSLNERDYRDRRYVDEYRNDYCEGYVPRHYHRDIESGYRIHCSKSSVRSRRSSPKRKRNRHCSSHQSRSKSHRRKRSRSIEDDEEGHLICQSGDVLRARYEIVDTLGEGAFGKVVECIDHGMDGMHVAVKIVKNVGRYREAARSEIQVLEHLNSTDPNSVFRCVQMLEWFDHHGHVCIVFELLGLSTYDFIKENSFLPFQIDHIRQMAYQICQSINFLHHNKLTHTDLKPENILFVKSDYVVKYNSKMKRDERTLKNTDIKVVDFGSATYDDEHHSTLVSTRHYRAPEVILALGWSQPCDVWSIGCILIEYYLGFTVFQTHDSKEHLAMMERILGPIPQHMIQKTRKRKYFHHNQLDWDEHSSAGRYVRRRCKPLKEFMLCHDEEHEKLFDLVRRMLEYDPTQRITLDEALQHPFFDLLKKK
Chain of Lysosomal acid glucosylceramidase (Homo sapiens) (P04062 whole entry, looked up): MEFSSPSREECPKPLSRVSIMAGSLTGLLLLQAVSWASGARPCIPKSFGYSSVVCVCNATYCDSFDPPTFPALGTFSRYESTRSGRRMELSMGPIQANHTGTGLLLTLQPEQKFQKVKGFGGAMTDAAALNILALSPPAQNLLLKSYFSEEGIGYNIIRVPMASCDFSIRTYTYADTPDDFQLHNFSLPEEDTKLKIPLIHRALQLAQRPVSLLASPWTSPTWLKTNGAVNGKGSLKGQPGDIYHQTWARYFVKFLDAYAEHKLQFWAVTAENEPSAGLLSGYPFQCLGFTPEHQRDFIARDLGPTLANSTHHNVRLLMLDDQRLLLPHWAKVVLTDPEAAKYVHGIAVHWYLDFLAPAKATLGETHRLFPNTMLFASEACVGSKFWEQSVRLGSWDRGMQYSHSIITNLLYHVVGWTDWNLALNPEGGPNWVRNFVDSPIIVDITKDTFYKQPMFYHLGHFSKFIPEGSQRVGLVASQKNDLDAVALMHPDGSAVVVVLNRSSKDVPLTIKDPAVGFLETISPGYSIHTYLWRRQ
Chain of Cytochrome P450 3A4 (Homo sapiens) (P08684 whole entry, looked up): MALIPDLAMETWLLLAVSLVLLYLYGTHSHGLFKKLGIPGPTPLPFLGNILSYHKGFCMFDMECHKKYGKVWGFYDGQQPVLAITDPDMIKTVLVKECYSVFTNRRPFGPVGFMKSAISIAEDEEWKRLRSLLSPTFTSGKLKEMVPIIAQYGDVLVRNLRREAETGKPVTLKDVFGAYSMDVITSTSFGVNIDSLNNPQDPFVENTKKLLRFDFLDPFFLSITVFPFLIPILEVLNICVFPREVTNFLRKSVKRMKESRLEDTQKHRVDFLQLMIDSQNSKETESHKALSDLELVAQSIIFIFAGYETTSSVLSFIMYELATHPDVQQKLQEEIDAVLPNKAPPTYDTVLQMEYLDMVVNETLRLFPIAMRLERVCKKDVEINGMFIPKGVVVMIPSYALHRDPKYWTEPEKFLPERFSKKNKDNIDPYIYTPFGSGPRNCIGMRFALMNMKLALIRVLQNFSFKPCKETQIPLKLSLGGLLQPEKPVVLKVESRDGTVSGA
Chain of Cytochrome P450 2C19 (Homo sapiens) (P33261 whole entry, looked up): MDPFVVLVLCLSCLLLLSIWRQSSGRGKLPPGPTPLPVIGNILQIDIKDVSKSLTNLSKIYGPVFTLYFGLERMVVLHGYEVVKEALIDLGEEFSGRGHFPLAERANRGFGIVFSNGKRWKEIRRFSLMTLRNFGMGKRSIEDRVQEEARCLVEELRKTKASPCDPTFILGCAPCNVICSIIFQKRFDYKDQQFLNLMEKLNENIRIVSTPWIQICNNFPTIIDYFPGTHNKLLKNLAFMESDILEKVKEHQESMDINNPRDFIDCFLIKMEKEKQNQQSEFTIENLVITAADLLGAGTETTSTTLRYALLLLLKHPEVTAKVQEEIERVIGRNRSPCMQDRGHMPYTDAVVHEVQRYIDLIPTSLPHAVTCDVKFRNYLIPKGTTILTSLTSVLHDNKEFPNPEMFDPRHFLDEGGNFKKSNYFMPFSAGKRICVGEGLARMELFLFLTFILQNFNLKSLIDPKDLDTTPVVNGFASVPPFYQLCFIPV

COc1ccccc1CNc1ccnc(-c2ccccc2Cl)n1
inactive: activity change, negative = inhibition [1] -21.9% | activity change, negative = inhibition [3] -0.207% | activity, negative = inhibition [4] -0.645% | Potency [5] > 46 µM | Potency [6] > 46 µM | Potency [7] | Potency [8] | Potency [9] | Potency [11] | Potency [12] | outcome [13]
active: Potency [2] 5.01 µM | Potency [10] 1.58 µM

CCNc1ncc2nc(-c3ccc(F)cc3)c(=O)n(-c3ccc(OC)cc3)c2n1
inactive: Potency [14] > 11.4 µM | activity change, negative = inhibition [1] -1.24% | activity, negative = inhibition [4] 20.4% | Potency [5] > 9.22 µM | Potency [6] > 46 µM | Potency [7] | Potency [9] | Potency [11] | Potency [15] | Potency [16] | outcome [13]
active: Potency [2] 6.31 µM

CNc1ccnc(-c2ccccc2C)n1
inactive: Potency [14] > 11.4 µM | activity change, negative = inhibition [1] 0.123% | activity change, negative = inhibition [3] 13% | activity, negative = inhibition [4] 6.43% | Potency [5] > 46 µM | Potency [6] > 46 µM | Potency [7] | Potency [8] | Potency [9] | Potency [11] | Potency [15] | outcome [13]
active: Potency [2] 5.01 µM

N#CCCn1c(=O)c(-c2cc(F)cc(F)c2)nc2cnc(N3CCOCC3)nc21
inactive: Potency [14] > 11.4 µM | activity change, negative = inhibition [1] 2.2% | activity change, negative = inhibition [3] 20.1% | activity, negative = inhibition [4] 12.6% | Potency [5] > 9.22 µM | Potency [6] > 46 µM | Potency [7] | Potency [8] | Potency [9] | Potency [11] | Potency [15] | Potency [16] | outcome [13]
active: Potency [2] 3.16 µM

Cc1nc2cnc(Nc3ccccc3)nc2n(CCc2ccccc2)c1=O
inactive: Potency [14] > 11.4 µM | activity change, negative = inhibition [1] -7.04% | activity change, negative = inhibition [3] -9.65% | activity, negative = inhibition [4] -6.93% | Potency [5] > 9.22 µM | Potency [6] > 46 µM | Potency [7] | Potency [8] | Potency [9] | Potency [11] | Potency [15] | Potency [16] | outcome [13]
active: Potency [2] 2.51 µM

COc1ncc2nc(-c3cn(C)c4ccccc34)c(=O)n(CCC#N)c2n1
inactive: Potency [14] > 11.4 µM | activity change, negative = inhibition [1] -17.8% | activity change, negative = inhibition [3] -2.23% | activity, negative = inhibition [4] -7.24% | Potency [5] > 9.22 µM | Potency [6] > 46 µM | Potency [7] | Potency [8] | Potency [9] | Potency [11] | Potency [15] | Potency [16] | outcome [13]
active: Potency [2] 5.01 µM | Potency [17] 6.31 µM

O=c1cnc2cnc(Oc3cccc(Cl)c3)nc2n1CCc1ccccc1
active: Potency [11] 2.24 µM | Potency [12] 3.55 µM
inactive: Potency [14] > 11.4 µM | activity, negative = inhibition [4] -20.1% | Potency [5] > 9.22 µM | Potency [6] > 46 µM | Potency [7] | Potency [8] | Potency [16] | outcome [13]

COc1ccc2[nH]cc(CCNc3ccnc(-c4ccccc4Cl)n3)c2c1
inactive: activity change, negative = inhibition [1] -9.46% | activity change, negative = inhibition [3] 5.21% | activity, negative = inhibition [4] -20.6% | Potency [5] > 46 µM | Potency [6] > 46 µM | Potency [8] | Potency [9] | Potency [16] | outcome [13]
active: Potency [2] 0.398 µM | Potency [11] 22.4 µM | Potency [12] 22.4 µM

Cc1nc2cncnc2n(Cc2ccccc2Cl)c1=O
inactive: activity change, negative = inhibition [1] -18% | activity change, negative = inhibition [3] -1.6% | activity, negative = inhibition [4] -18.9% | Potency [5] > 9.22 µM | Potency [6] > 46 µM | Potency [7] | Potency [11] | Potency [12] | Potency [16] | outcome [13]

COc1cccc(-c2nccc(N(C)Cc3ccco3)n2)c1
inactive: activity change, negative = inhibition [1] -11.4% | activity change, negative = inhibition [3] -1.32% | activity, negative = inhibition [4] -2.39% | Potency [5] > 46 µM | Potency [6] > 46 µM | Potency [7] | Potency [8] | Potency [9] | activation [19] -11.6% | outcome [13]
active: Potency [2] 0.631 µM | Potency [18] 1.26 µM | Potency [10] 5.01 µM | Potency [11] 8.91 µM | Potency [12] 8.91 µM

COc1ncc2nc(C)c(=O)n(CCc3ccccc3)c2n1
active: Potency [2] 2 µM
inactive: Potency [14] > 11.4 µM | activity change, negative = inhibition [1] -1.51% | activity change, negative = inhibition [3] -3.03% | activity, negative = inhibition [4] -12.2% | Potency [5] > 9.22 µM | Potency [6] > 46 µM | Potency [7] | Potency [9] | Potency [11] | Potency [15] | Potency [16] | outcome [13]

Cc1noc(C)c1-c1nc(NCc2cccs2)c2ccccc2n1
inactive: Potency [14] > 2.29 µM | activity change, negative = inhibition [1] 3.98% | activity, negative = inhibition [4] -8.06% | Potency [5] > 46 µM | Potency [6] > 46 µM | Potency [7] | Potency [9] | Potency [11] | Potency [15] | outcome [13]
active: Potency [2] 0.2 µM | Potency [17] 6.31 µM | Potency [16] 10 µM

COCCNc1nc(-c2cccc(NS(C)(=O)=O)c2)nc2ccccc12
active: Potency [2] 3.16 µM | Potency [11] 11.2 µM | Potency [15] 14.1 µM
inactive: Potency [14] > 11.4 µM | activity change, negative = inhibition [1] -25.4% | activity change, negative = inhibition [3] 22.3% | activity, negative = inhibition [4] -10.1% | Potency [5] > 46 µM | Potency [6] > 46 µM | Potency [7] | Potency [9] | outcome [13]
